# According to PubChem BioAssay AID1053174 (Broad Institute, 2014):
# About 140 (9.3%) of roughly 1,500 compounds were called active. The rule behind the calls is not given here. These entries were drawn from the full list.
# Assay: false positives in methylated H4 peptide AlphaScreen detection – biochemical, cherry-picked samples, artefact control for NSD2 inhibitor project, dose response (AID 1053174);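 for activity change, negative = signal loss: 0% = median of neutral control wells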
# Details: AlphaScreen artifact counterscreen, preloaded methylated H4 peptide; series mostly up to 10 µM; activity change, negative = signal loss: at the top concentration
Structure (SMILES),"activity change, negative = signal loss",AC35
CCOC(=O)c1c(C)[nH]c(C(=O)NCCN2CCOCC2)c1C,-4.69% (inactive),
COc1ccc(S(=O)(=O)N2CCCC(C(=O)NCCCn3ccnc3)C2)cc1OC (stereo unspecified),-0.456% (inactive),
COc1ccc(NC(=O)C2Cc3c(-c4ccc(Cl)cc4)ccnc3O2)cc1 (stereo unspecified),3.24% (inactive),
CCOc1ccc(C(CC(=O)O)NC(=O)C23CC4CC(CC(C4)C2)C3)cc1OC (stereo unspecified),4.36% (inactive),
CCC1=[N+]([O-])C(C)(/C(C)=N\O)N(O)C1(C)C (stereo unspecified),-1.82% (inactive),
CCOC(=O)c1nnn(-c2nonc2OC)c1-c1ccccc1,-3.01% (inactive),
CS(=O)(=O)N(CC(=O)NCc1ccco1)c1ccc2c(c1)OCO2,-6.79% (inactive),
Cc1[nH][nH]c(=O)c1C(c1ccc2c(c1)OCO2)c1c(C)[nH][nH]c1=O,-7.25% (inactive),
COC(=O)CCCCC1=CCC2C(=O)C=C(O)C2C1 (stereo unspecified),-3.31% (inactive),
O=c1ccc2c(-c3ccccc3S(=O)(=O)O)c3ccc(O)c(O)c3oc-2c1O,,0.557 µM (active)
C=CCc1cccc2cc(C(=O)Nc3ccc(NC(C)=O)cc3)c(=O)oc12,-3.44% (inactive),
Cc1c(CC(=O)N2CCN(C(=O)C3COc4ccccc4O3)CC2)c(=O)oc2c(O)c(O)ccc12 (stereo unspecified),-19.2% (inactive),
Cc1ccc(-c2ccc(/C=N/NC(=O)CN3CCOCC3)o2)cc1[N+](=O)[O-],-5.05% (inactive),
COc1ccc(NC(=O)Cn2nnc(C(=O)NCCc3ccc(OC)c(OC)c3)c2N)cc1,-5.08% (inactive),
Clc1ccc(C2=CSC3=Nc4cccc5cccc(c45)N23)cc1,-4.57% (inactive),
O=C(NCc1ccco1)c1nc(-c2ccccc2)n(-c2ccccc2)n1,-0.34% (inactive),
C=CCNCCCCOc1ccccc1,-2.37% (inactive),
Cc1ccc(S(=O)(=O)/N=C2\C=C(NS(=O)(=O)c3ccc(C)cc3)C(=O)c3ccccc32)cc1,,9.17 µM (active)
N#Cc1ccc(CSc2ncccn2)cc1,-5.04% (inactive),
CCN(CC)CCCNC(=O)c1cc(-c2cccc(Cl)c2)on1,-3.33% (inactive),
O=C(CN1C(=O)c2ccc([N+](=O)[O-])cc2C1=O)Nc1nnc(C2CC2)s1,3.62% (inactive),
CN(C(=O)CN1C(=O)S/C(=C\c2ccccc2F)C1=O)C1CCS(=O)(=O)C1 (stereo unspecified),-3.69% (inactive),

Structure (SMILES),"activity change, negative = signal loss",AC35
C=CCn1c(=NC(=O)c2ccc(S(=O)(=O)N3CCCC3)cc2)sc2cc(NC(C)=O)ccc21,-1.39% [at 5 µM] (inactive),
COC(=O)[C@H](Cc1ccccc1)NC(=O)Nc1ccc(S(N)(=O)=O)cc1,-3.74% (inactive),
CCN(CC)CCCC(C)n1c2nc(=O)[nH]c(=O)c-2nc2cc(Cl)ccc21 (stereo unspecified),-0.97% (inactive),
Cc1ccc(S(=O)(=O)N(C)C)cc1NC(=O)/C=C/c1cccs1,-7.91% (inactive),
Cc1[nH][nH]c(=O)c1C(c1ccc(-c2ccc(Cl)cc2)o1)c1c(C)[nH][nH]c1=O,-6.16% (inactive),
Cc1ccc(/C=N/NC(=O)c2cc3ccccc3cc2O)o1,0.575% (inactive),
COc1ccccc1N(C)S(=O)(=O)c1ccc(C(=O)NC2CCCCCC2)cc1,-2.33% (inactive),
CC(C)(C)CC(=O)Nc1nnc(SCC(=O)NCc2cccs2)s1,-0.29% (inactive),
O=c1[nH]c(CN2CCOCC2)nc2cc(Cl)ccc12,-0.282% (inactive),
O=C1C=CC(=O)N1c1ccc(N2CCCCC2)cc1,0.066% (inactive),
CCN(CC)S(=O)(=O)c1ccc(N2CCN(C)CC2)c(NC(=O)Nc2ccccc2F)c1,-5.39% (inactive),
CCOc1cc(/C=C/C(=O)OCC(=O)NCCN2C(=O)CSC2=O)ccc1OCC(C)C,-3.73% (inactive),
O=C(Cn1cc(C(F)(F)F)ccc1=O)Nc1ccc2c(c1)OCCO2,-1.84% (inactive),
COc1ccc(OC)c(-c2csc(-c3cccs3)n2)c1,-2% (inactive),
Cc1ccccc1-n1nc(C)c2c1N=C1C(Cl)=CC(Cl)=CN1C2c1ccc(C(=O)O)cc1 (stereo unspecified),-5.91% (inactive),
CCN(CC)CCOc1ccc2c(c1)C(=NNC(=O)c1ccccn1)c1cc(OCCN(CC)CC)ccc1-2,-19.1% (inactive),
Cc1cc(=O)[nH]c(N/N=C/c2c(C)nn(-c3ccccc3Cl)c2Cl)n1,-5.79% (inactive),
Cn1ncc2c(Nc3cccc4ccccc34)ncnc21,-0.685% (inactive),
O=C1C(Cl)=C(Oc2ccccc2)C(=O)c2ccccc21,-1.11% (inactive),
NC1=CC(=O)C(=O)c2cccnc21,-4.08% (inactive),
C/C(=N/NC(=O)CCc1ccccc1)c1ccco1,1.24% (inactive),
COC(=O)c1nc(NC(=O)c2ccccc2)n[nH]1,-0.64% (inactive),

Structure (SMILES),"activity change, negative = signal loss",AC35
CC(=O)c1cc(-c2ccccc2)n(CC(=O)NC2CCCCC2)c1C,-3.2% (inactive),
Cc1ccnc(N2CCC(C(=O)NC3CCCCCC3)CC2)n1,1.89% (inactive),
O=C(CSc1nnc(-c2ccccc2O)o1)NC1CCCCC1,-3.17% (inactive),
CC1CCN(CCC(=O)Nc2ccccc2)CC1,-3.77% (inactive),
O=[N+]([O-])c1ccccc1Nc1ccc(O)cc1,-22.6% (inactive),
Cc1ccc(C(=O)Cn2cc([N+](=O)[O-])nc2C)cc1,3.46% (inactive),
O=C1Nc2cc(C(=O)N3CCC(N4CCCCC4)CC3)ccc2S/C1=C\c1ccccc1,-9.24% (inactive),
COc1cc(C(=O)Nn2c(O)c(C3=c4ccccc4=NC3=O)sc2=S)ccc1O,-2.75% (inactive),
C(=N/Nc1cc(N2CCOCC2)nc(N2CCOCC2)n1)/c1ccccc1,-3.4% (inactive),
Cc1cccc(OCCC(=O)Nc2ccccc2C(N)=O)c1,-6.47% (inactive),
CCOc1ccccc1Nc1nnc(SCc2ccc(C(=O)OC)o2)s1,6.37% (inactive),
O=C(/C=C/c1ccc(Cl)cc1Cl)NCc1ccco1,-1.78% (inactive),
CCOC(=O)c1c(C)[nH]c2c1-c1ccccc1C(=O)C2=O,-0.086% (inactive),
O=C(CNC(=O)c1ccccc1)Oc1ccc([N+](=O)[O-])cc1,-0.899% (inactive),
COCC(C)n1c(SCC(=O)NC2CCCCC2C)nc2ccccc2c1=O (stereo unspecified),-4.78% (inactive),
CC(=O)N(C1=C(Cl)C(=O)c2ccccc2C1=O)c1ccc(C(=O)O)cc1,1.35% (inactive),
CCNC(=O)C1(C)CCCN(C(=O)c2ccc3ccccc3n2)C1 (stereo unspecified),-5.17% (inactive),
Cc1[nH]n(-c2ccccc2)c(=O)c1N=Nc1ccccc1C(=O)N1CCCCC1,-13.8% (inactive),
Cc1sc2ncnc(SCC(=O)Nc3ccc(CN4CCCC4)cc3)c2c1C,-3.43% (inactive),
CCN1CCCC1CNc1ncnc2c1[nH]c1ccc(F)cc12 (stereo unspecified),-7.31% (inactive),
O=C(NNC(=O)c1ccc(Cl)nc1)c1ccc(Br)cc1,1.02% (inactive),
Oc1ccc(CNc2ccccc2O)cc1,-4.59% (inactive),
